Assay [1] can be described thus: binders of probe aFSTL3 on microarray, primary screen, stem cell growth factor project, biochemical, small-molecule microarray, fluorescence 635/667 (AID 1064).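 Further: measures binding of the biotinylated anti-FSTL3 antibody to printed compounds.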 The conditions noted are these: higher = more signal.
Assay [2] in a line: binders from COS7 lysate, DM2A8 probe, primary screen, torsin A project, cell lysate, small-molecule microarray, fluorescence 635/667 (AID 1065). Particulars: higher = more signal, COS7 lysate expressing mutant human TOR1A.
Assay [3] is described as follows: binders of probe aFGF2 on microarray, primary screen, stem cell growth factor project, biochemical, small-molecule microarray, fluorescence 635/667 (AID 1067).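 Further: measures binding of biotinylated aFGF2 protein to printed compounds on slides; z-score merges feature fluorescence and signal-to-noise across triplicate slides.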 The conditions noted are these: higher = more signal.
A short description of assay [4]: binders of probe aFGF10 on microarray, primary screen, stem cell growth factor project, biochemical, small-molecule microarray, fluorescence 635/667 (AID 1071).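 Further: score merges 667 nm spot intensity and signal to noise from triplicate slides.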 Particulars: higher = more signal.
Assay [5] addresses Neurogenic locus notch homolog protein 2 (Homo sapiens) (UniProt Q04721). The experiment in a line: Notch2 binders on small-molecule microarrays, primary screen, biochemical, small-molecule microarray, 635 nm fluorescence, stem cell growth factors (AID 1073). The conditions noted are these: Notch2 binding, higher = more signal.
Assay [6] has as its target Pro-neuregulin-1, membrane-bound isoform (Homo sapiens) (UniProt Q02297). Description: NRG1 binders on small-molecule microarrays, primary screen, psychiatric disease protein project, biochemical, small-molecule microarray, fluorescence 635/667 (AID 1075).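 Further: score combines 667 nm spot fluorescence with signal to noise.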 Particulars: NRG1 binding, 635 nm fluorescence, higher = more signal.
Assay [7] concerns Neuregulin-1 EGF-like domain. The experiment in a line: binders of neuregulin-1 EGF-like domain, primary screen, biochemical, small-molecule microarray, 635 nm fluorescence (AID 1081).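 Further: binding of the protein to compounds printed on small-molecule microarray slides.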 The conditions noted are these: small-molecule microarray binding, higher = more signal.
Assay [8] can be described thus: FRG1 promoter luciferase signal modulators, primary screen, FRG1 inhibition for FSHD, cell-based, C2C12 myotubes, firefly/Renilla luciferase, luminescence (AID 1084). Particulars: higher = more signal, called active from +8 up or from −8 down.
Assay [9] is described as follows: binders of probe aFST on microarray, primary screen, stem cell growth factor project, biochemical, small-molecule microarray, fluorescence 635/667 (AID 1086).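 Further: score merges 667 nm fluorescence with signal-to-noise of each printed compound spot.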 The conditions noted are these: higher = more signal.
Assay [10] is described as follows: binders of probe aHhip on microarray, primary screen, stem cell growth factor project, biochemical, small-molecule microarray, fluorescence 635/667 (AID 1087).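 Further: score merges spot fluorescence at 667nm with spot signal to noise ratio.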 Particulars: higher = more signal.
Assay [11] has as its system PRMT1 (protein arginine N-methyltransferase 1). The experiment in a line: PRMT1 binders on small-molecule microarrays, primary screen, biochemical, small-molecule microarray, 635 nm fluorescence (AID 1088).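 Further: binding of Prmt1 protein to compounds spotted on small-molecule microarray slides.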 Particulars: small-molecule microarray binding, higher = more signal.
The nature of assay [12]: yeast growth modulation, basal conditions, primary screen, YJM789 clinical isolate, OD600, 24 h (AID 1089).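 Further: growth of clinical yeast isolate S. cerevisiae YJM 789 seeded 1000 cells per well; test concentration not given here.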 Particulars: S. cerevisiae YJM789 growth, higher = more signal, called active from +8 up or from −8 down.
The nature of assay [13]: fission yeast growth modulation, primary screen, strain 972, OD600, 24 h, no modulator (AID 1090).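 Further: basal condition with compound alone and no growth modifier present; test concentration not given here.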 Particulars: S. pombe 972 growth, higher = more signal, called active from +8 up or from −8 down.
A short description of assay [14]: S. cerevisiae growth modulation with rapamycin, primary screen, strain BY4716, OD600, 96 h (AID 1091). Further: test concentration not given here. The conditions noted are these: higher = more signal, called active from +8 up or from −8 down.
In assay [15] the target is Torsin-1A-interacting protein 2 (Homo sapiens) (UniProt Q8NFQ8). The experiment in a line: LULL1 binders on small-molecule microarray, primary screen, cell lysate, human LULL1 lysate, 635/667 nm fluorescence (AID 1092).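 Further: probe is lysate of COS7 cells overexpressing human LULL1; score merges per-feature 667 nm fluorescence with signal-to-noise.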 Particulars: hLULL1 lysate binding, 635 nm fluorescence, higher = more signal.
Sequence of Torsin-1A-interacting protein 2 (Homo sapiens) (Q8NFQ8 whole entry, looked up): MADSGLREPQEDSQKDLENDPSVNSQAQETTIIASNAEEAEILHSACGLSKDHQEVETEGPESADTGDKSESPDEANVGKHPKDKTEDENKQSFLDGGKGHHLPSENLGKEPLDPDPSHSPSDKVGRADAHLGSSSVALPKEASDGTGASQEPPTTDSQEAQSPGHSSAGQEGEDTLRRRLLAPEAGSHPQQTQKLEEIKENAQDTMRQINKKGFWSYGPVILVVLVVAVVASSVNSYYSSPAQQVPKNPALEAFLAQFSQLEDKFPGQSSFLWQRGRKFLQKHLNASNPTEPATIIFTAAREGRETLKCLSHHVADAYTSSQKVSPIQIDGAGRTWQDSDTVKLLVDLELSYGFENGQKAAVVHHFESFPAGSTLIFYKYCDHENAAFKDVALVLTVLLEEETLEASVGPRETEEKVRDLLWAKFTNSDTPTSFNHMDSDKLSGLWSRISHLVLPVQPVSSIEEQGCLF
Assay [16] in a line: E. coli growth modulation, two-sided OD650, primary screen, E. coli filamentation project, strain DRC41, 24 h (AID 1093).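 Further: MC1000 strain lacking acrAB efflux and sulA so SOS filamentation is blocked; test concentration not given here.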 Particulars: OD650, 24 h, higher = more signal, called active from +8 up or from −8 down.
A short description of assay [17]: small-molecule microarray binders of probe aLefty2, primary screen, biochemical, biotinylated probe, 635/667 nm fluorescence (AID 1094).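 Further: score merges spot fluorescence near 667 nm with spot signal-to-noise ratio.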 Particulars: higher = more signal.
The test system of assay [18] is Noggin (protein binding on small-molecule microarray). Description: Noggin binders on small-molecule microarray, primary screen, biochemical, 635/667 nm fluorescence (AID 1095).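 Further: score merges 667 nm feature fluorescence with signal to noise over triplicate slides.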 The conditions noted are these: 635 nm fluorescence, higher = more signal.
Assay [19] concerns the target Neurogenic locus notch homolog protein 3 (Homo sapiens) (UniProt Q9UM47). Description: NOTCH3 binders on small-molecule microarray, primary screen, biochemical, 635/667 nm fluorescence (AID 1096). The conditions noted are these: NOTCH3 binding, 635 nm fluorescence, higher = more signal.
Assay [20] is described as follows: small-molecule microarray binders of probe aEGFR, primary screen, biochemical, biotinylated probe, 635/667 nm fluorescence (AID 1097).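 Further: probe is a biotinylated anti-EGFR antibody binding compounds printed on slides; score combines fluorescence near 667 nm and signal to noise of each spot.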 Particulars: higher = more signal.

Molecules are shown by their SMILES. Active and inactive are the calls of the source.

Sequence of Neurogenic locus notch homolog protein 3 (Homo sapiens) (Q9UM47 whole entry, looked up): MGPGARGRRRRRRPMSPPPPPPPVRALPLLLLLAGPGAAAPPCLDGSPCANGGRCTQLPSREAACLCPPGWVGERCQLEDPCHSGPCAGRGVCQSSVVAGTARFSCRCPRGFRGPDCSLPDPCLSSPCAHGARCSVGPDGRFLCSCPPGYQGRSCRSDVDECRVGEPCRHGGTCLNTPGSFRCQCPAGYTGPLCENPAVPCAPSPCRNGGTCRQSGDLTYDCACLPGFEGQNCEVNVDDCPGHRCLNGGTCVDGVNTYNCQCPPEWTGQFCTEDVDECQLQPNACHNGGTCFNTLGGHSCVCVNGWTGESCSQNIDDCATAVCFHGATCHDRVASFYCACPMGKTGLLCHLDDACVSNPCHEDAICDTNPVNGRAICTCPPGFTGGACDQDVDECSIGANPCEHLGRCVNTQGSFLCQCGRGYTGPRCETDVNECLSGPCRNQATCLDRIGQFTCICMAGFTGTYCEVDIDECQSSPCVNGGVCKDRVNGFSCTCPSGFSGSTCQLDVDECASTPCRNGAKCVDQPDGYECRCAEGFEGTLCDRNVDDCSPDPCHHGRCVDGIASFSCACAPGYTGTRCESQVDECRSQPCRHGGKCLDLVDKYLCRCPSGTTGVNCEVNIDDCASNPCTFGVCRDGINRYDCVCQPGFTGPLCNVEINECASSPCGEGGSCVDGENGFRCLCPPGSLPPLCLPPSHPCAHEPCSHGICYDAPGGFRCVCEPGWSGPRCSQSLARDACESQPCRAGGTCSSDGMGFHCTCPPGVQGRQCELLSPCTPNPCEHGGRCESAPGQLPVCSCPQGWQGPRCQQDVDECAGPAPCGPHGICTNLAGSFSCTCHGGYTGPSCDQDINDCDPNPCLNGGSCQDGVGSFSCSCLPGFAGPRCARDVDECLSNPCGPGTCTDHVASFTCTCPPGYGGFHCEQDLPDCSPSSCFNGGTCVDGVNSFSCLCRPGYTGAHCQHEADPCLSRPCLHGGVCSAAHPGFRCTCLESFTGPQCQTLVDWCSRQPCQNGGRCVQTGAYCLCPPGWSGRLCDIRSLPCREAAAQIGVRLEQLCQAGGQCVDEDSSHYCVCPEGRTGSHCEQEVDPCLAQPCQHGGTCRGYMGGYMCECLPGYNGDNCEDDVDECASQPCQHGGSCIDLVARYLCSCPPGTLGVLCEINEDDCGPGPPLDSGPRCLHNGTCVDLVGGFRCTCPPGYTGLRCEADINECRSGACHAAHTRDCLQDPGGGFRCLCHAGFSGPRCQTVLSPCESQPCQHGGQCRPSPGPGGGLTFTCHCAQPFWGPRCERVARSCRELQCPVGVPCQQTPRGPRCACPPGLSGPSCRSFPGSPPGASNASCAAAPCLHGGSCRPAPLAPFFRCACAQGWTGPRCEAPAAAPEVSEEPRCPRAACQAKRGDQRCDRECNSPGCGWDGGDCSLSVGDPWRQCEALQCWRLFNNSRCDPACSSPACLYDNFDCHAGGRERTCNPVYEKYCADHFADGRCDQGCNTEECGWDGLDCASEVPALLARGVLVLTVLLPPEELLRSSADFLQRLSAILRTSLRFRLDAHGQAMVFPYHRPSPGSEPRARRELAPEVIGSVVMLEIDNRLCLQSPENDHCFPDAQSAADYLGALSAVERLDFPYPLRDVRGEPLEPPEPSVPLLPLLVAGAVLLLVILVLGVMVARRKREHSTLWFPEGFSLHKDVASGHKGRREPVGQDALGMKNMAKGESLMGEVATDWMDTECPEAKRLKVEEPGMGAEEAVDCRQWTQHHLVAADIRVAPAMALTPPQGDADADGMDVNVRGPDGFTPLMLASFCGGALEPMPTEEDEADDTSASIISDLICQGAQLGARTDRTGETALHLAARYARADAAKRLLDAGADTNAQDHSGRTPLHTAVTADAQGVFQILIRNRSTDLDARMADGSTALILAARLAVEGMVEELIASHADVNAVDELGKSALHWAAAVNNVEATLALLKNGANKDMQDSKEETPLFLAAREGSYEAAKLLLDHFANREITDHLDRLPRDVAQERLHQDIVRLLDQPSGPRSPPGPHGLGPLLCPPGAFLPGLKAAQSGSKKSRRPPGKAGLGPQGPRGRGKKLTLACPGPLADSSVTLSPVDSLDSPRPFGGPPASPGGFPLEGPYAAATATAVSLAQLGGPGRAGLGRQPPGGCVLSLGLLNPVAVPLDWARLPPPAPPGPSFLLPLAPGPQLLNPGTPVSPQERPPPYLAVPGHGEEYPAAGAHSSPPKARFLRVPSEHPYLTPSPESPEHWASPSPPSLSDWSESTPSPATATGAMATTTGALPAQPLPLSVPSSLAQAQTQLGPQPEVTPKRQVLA
Sequence of Pro-neuregulin-1, membrane-bound isoform (Homo sapiens) (Q02297 whole entry, looked up, the tested form may be a part, canonical isoform): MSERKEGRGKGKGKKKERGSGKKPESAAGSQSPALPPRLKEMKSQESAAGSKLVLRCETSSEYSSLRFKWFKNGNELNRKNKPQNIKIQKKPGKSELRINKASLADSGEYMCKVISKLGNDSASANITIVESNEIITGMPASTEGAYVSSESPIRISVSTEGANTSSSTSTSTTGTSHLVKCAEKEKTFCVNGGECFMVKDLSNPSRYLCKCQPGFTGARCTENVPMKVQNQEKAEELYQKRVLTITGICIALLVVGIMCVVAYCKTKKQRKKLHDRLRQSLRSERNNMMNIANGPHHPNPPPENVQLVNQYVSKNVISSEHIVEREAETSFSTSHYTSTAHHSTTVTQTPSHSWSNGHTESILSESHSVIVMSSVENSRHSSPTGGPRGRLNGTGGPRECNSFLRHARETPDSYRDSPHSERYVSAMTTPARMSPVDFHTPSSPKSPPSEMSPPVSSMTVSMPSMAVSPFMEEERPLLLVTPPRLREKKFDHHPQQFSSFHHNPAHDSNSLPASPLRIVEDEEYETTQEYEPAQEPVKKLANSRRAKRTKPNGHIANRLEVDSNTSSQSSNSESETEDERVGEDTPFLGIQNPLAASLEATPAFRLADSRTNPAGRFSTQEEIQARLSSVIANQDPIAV

`CCCC=C(CCC)[C@@H](NS(=O)(=O)c1ccc(C(F)(F)F)cc1)c1ccccc1`: the composite z-score in assay [1] was -0.0179; in assay [2] it was -0.0296; in [3], 0.143; in assay [4] it was -0.0601; in assay [5], 0.0998; in assay [6] it was -0.152. In addition, the composite z-score in assay [7] worked out at 0.428; in assay [9], 0.302; in assay [10], 0.37; in assay [11], 0.907; in assay [15] it was 1.41; in assay [17] it was 0.0749. The figures for the composite z-score in assay [18], in assay [19] and in assay [20] were -0.0917, 0.275 and -0.0415, respectively. Further, the z-score in assay [8] is 1.75 (inactive); in [12], 1.22 (inactive); in [13] it was 1.46 (inactive); in assay [14], 3.03 (inactive); in assay [16] it was -1.74 (inactive).
In the case of `C[C@@H]1NC(=O)[C@@H](Cc2ccccc2)NC(=O)[C@@]23C(=O)N[C@@H](Cc4ccccc4)C2[C@H](C)[C@@]2(C)O[C@H]2C3/C=C/C/C=C\CNC1=O` (stereo not given in full), the composite z-score was -0.285 in assay [1]; 1.13 in assay [2]; -0.149 in assay [3]; -0.211 in assay [4]; -0.787 in assay [5]; -0.235 in assay [6]. Further, the composite z-score in assay [7] was 0.305; in assay [9], -0.263; in [10], -0.249; in assay [11], -1.06; in assay [15] it was 2.84; in assay [17], -0.218. Moreover, the results for the composite z-score in [18], in assay [19] and in assay [20] were 0.972, 0.354 and -0.168, respectively. For the same molecule, the z-score is -0.323 (inactive) in assay [8]; 0.378 (inactive) in assay [12]; 0.573 (inactive) in assay [13]; 0.783 (inactive) in assay [14]; -1.02 (inactive) in assay [16].
For `[N-]=[N+]=Nc1ccccc1C[C@@]1(C(=O)N2CCOCC2)N=C(c2ccc(OCCCO)cc2)O[C@@H]1c1ccccc1`, the composite z-score in assay [1] is -0.4; in assay [2], -0.121; in assay [3], 0.0324; in assay [4] it was 1.11; in assay [5], 1.3; in assay [6] it was 1.06. Moreover, the composite z-score was 1.18 in [7]; 1.71 in assay [9]; -0.112 in assay [10]; 1.54 in assay [11]; 3.38 in [15]; 0.0946 in assay [17]. Also, the composite z-score turned out to be 0.955 in assay [18], 1.11 in [19] and 0.778 in [20]. In addition, the z-score in assay [8] was -3.93 (inactive); in assay [12] it was -1.41 (inactive); in assay [13] it was -2.77 (inactive); in assay [14], 0.0666 (inactive); in [16] it was 0.568 (inactive).
Turning to `COc1ccc([Si](C)(C)[C@@H]2[C@@H](CCO)O[C@]3(C(=O)N(Cc4cccc(NC(=O)[C@H](C)O)c4)c4ccccc43)[C@H]2C)cc1`, the composite z-score in assay [1] was -0.328; in assay [2] it was 0.263; in assay [3], -0.053; in assay [4], 1.23; in assay [5], 0.487; in assay [6], 1.07. The composite z-score in [7] is 1.14; in assay [9] it was 0.146; in assay [10], -0.249; in assay [11], 1.54; in [15] it was 2.84; in assay [17], -0.159. The figures for the composite z-score in [18], in assay [19] and in [20] were 0.474, 0.662 and -0.152, respectively. The z-score in assay [8] is -3.53 (inactive); in assay [12], 1.84 (inactive); in [13] it was 0.193 (inactive); in assay [14], 34.6 (active); in assay [16] it was -0.327 (inactive).
Take `CCCCC(CC)C(O)C1C=CC2C(=O)N(c3ccccc3)C(=O)C2N1Nc1ccc(C#N)cc1` (stereo not given): the composite z-score in assay [1] turned out to be 0.883; in assay [2] it was 0.468; in assay [3], 0.332; in [4] it was 1; in [5], 1.59; in [6], 0.893. The composite z-score in assay [7] was 1.31; in assay [9] it was 1.66; in assay [10] it was -0.183; in [11], 1.54; in assay [15] it was 3.14; in assay [17] it was 0.555. The composite z-score came to 0.208 in [18], 1.04 in assay [19] and 0.338 in assay [20]. In addition, the z-score was -0.257 (inactive) in assay [8]; 0.491 (inactive) in [12]; 0.221 (inactive) in assay [13]; 1.85 (inactive) in assay [14]; 0.0307 (inactive) in [16].

The values above are taken from PubChem BioAssay.
